Laboratory results reported in PubChem BioAssay.
The source made the active and inactive calls.

How the values were obtained:
[1] = system: Plasmodium falciparum Sir2 (PF13_0152, Sir2A); assay: Plasmodium falciparum Sir2A binding compounds – biochemical, small-molecule microarray, 635 nm fluorescence, primary screen (AID 1098); conditions: fluorescence 635 nm, higher = more signal;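 also: score merges spot fluorescence intensity with its signal-to-noise ratio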
[2] = probe aDKK1 binding to arrayed compounds – biochemical, biotinylated probe, 635/667 nm fluorescence, primary screen (AID 1099); conditions: small-molecule microarray, higher = more signal;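 also: score merges 667nm spot fluorescence with signal to noise across triplicate slides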
[3] = probe aCHRDL2 binding to arrayed compounds – biochemical, biotinylated probe, 635/667 nm fluorescence, primary screen (AID 1100); conditions: small-molecule microarray, higher = more signal
[4] = change in splice reporter luminescence, either direction, cell-based, HEK293, spliceosome inhibition project, primary screen (AID 1101); conditions: HEK293 splicing luciferase reporter, 24 h, higher = more signal, called active from +8 up or from −8 down;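 also: HEK293 cells carrying a splicing-competent luciferase reporter gene; test concentration not given here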
[5] = molecular target: Fibroblast growth factor 10 (Homo sapiens) (UniProt O15520); assay: compounds binding fibroblast growth factor 10 – biochemical, small-molecule microarray, 635 nm fluorescence, primary screen (AID 1102); conditions: FGF10 binding, fluorescence 635 nm, higher = more signal
Sequence of Fibroblast growth factor 10 (Homo sapiens) (O15520 whole entry, looked up): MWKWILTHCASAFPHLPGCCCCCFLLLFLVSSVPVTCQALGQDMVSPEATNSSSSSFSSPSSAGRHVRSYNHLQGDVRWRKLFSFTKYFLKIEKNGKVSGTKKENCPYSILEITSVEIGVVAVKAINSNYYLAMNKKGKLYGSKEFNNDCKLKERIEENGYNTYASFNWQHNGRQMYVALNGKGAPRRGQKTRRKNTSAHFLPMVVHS

[6] = system: glycogen synthase kinase-3 (GSK3A per assay name; protocol says GSK3B); assay: compounds binding glycogen synthase kinase-3 – biochemical, small-molecule microarray, 635 nm fluorescence, GSK3A, primary screen (AID 1103); conditions: fluorescence 635 nm, higher = more signal; also: the record names both GSK3A and GSK3B
[7] = molecular target: Epidermal growth factor receptor (Homo sapiens) (UniProt P00533); assay: compounds binding epidermal growth factor receptor – biochemical, small-molecule microarray, 635 nm fluorescence, primary screen (AID 1104); conditions: EGFR binding, higher = more signal;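 also: score merges 667 nm emission intensity with spot signal to noise over triplicate slides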
Sequence of Epidermal growth factor receptor (Homo sapiens) (P00533 whole entry, looked up): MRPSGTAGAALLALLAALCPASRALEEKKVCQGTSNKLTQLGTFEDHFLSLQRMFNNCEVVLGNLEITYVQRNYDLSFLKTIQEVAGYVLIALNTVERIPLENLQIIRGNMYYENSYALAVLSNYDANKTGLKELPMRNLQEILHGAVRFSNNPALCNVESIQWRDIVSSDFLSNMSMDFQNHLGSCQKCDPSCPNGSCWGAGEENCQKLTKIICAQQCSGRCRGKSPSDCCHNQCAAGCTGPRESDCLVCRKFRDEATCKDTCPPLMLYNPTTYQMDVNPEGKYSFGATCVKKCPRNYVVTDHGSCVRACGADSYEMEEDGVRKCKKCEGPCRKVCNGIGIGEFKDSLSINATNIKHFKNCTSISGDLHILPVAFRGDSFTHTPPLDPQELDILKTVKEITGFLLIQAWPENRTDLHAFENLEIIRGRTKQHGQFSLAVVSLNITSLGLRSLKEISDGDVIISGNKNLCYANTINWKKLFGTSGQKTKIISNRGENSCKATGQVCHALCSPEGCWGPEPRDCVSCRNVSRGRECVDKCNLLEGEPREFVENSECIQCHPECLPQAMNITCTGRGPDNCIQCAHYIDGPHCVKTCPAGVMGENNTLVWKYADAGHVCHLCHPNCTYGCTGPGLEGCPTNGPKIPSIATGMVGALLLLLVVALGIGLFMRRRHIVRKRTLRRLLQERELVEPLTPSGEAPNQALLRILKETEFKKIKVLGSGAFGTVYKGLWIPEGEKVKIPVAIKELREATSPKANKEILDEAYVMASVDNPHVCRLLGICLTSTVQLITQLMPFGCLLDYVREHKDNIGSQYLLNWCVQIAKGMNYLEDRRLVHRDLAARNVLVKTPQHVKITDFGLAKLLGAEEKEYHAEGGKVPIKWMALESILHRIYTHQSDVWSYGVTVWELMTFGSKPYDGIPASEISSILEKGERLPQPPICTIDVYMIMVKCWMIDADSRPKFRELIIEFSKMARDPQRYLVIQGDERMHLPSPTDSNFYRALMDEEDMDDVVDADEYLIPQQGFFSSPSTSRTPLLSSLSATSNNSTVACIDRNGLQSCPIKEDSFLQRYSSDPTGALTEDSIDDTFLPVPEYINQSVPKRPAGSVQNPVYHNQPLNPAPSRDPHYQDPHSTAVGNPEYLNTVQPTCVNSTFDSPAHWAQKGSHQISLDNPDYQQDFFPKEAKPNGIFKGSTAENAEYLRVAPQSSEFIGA

[8] = molecular target: Follistatin-related protein 3 (Homo sapiens) (UniProt O95633); assay: compounds binding follistatin-related protein 3 – biochemical, small-molecule microarray, 635 nm fluorescence, primary screen (AID 1105); conditions: FSTL3 binding, higher = more signal;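 also: score merges emission near 667 nm and signal to noise per printed spot across three slides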
Sequence of Follistatin-related protein 3 (Homo sapiens) (O95633 whole entry, looked up): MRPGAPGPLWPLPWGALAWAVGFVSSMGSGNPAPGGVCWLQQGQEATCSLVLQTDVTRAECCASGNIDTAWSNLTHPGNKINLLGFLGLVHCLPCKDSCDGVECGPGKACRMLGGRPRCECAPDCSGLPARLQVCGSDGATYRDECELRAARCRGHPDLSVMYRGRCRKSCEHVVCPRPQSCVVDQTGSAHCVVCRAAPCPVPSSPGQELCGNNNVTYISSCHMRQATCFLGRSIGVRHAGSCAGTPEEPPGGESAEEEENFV

[9] = molecular target: Dickkopf-related protein 1 (Homo sapiens) (UniProt O94907); assay: small molecules binding DKK1 protein – biochemical, small-molecule microarray, 635 nm fluorescence scan, primary screen (AID 1106); conditions: higher = more signal;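 also: score merges emission near 667 nm with signal to noise over three replicate slides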
Sequence of Dickkopf-related protein 1 (Homo sapiens) (O94907 whole entry, looked up): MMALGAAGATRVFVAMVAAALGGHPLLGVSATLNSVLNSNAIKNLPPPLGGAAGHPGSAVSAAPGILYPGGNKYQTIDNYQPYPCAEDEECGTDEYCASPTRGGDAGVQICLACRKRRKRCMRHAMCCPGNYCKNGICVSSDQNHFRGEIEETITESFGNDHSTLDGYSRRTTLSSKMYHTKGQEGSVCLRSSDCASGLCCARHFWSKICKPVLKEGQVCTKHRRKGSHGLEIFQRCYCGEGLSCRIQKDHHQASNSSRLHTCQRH

[10] = system: Inhibin beta A chain (activin A); assay: small molecules binding activin A – biochemical, small-molecule microarray, 635 nm fluorescence scan, primary screen (AID 1107); conditions: INHBA, higher = more signal;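 also: mouse activin A protein probed at 4.33 µg/mL on printed slides; score merges bound-protein fluorescence near 667 nm with spot signal-to-noise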
[11] = system: Human papillomavirus type 1a protein E7 (residues 44-93); assay: small molecules binding HPV E7 44-93 – biochemical, small-molecule microarray, residues 44-93, 635 nm fluorescence, primary screen (AID 1108); conditions: fluorescence 635 nm, higher = more signal;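 also: E7 fragment applied at 1 µg/mL in TBST for 1 h at 4 C; score combines spot fluorescence with its signal to noise ratio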
[12] = hepatitis C replication reporter changes, two-sided – Huh7 cells, luciferase reporter, HCV replication inhibitor project, primary screen (AID 1109); conditions: Huh7 HCV replicon luciferase reporter, 48 h; higher = more signal;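 also: huh7 hepatoma cells harbouring a luciferase neomycin HCV replicon reporter; luciferase luminescence as measure of HCV replicon replication; test concentration not given here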
[13] = molecular target: Left-right determination factor 2 (Homo sapiens) (UniProt O00292); assay: small molecules binding LEFTY2 protein – biochemical, small-molecule microarray, 635 nm fluorescence scan, primary screen (AID 1110); conditions: higher = more signal
Sequence of Left-right determination factor 2 (Homo sapiens) (O00292 whole entry, looked up): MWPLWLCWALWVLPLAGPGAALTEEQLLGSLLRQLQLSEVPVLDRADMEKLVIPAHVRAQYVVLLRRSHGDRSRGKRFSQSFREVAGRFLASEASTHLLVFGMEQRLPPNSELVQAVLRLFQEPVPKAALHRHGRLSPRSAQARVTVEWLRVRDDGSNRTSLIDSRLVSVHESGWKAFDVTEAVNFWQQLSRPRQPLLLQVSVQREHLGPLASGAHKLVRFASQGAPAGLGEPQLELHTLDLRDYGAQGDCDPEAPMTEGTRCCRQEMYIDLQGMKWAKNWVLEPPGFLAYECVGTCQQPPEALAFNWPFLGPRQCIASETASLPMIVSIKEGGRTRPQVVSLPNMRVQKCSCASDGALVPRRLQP

[14] = molecular target: Calmodulin-1 (Homo sapiens) (UniProt P0DP23); assay: small molecules binding calmodulin-1 with EGTA – biochemical, small-molecule microarray, Cy5-labelled CALM1, profiling panel (AID 1111); conditions: Cy5-CALM1 binding fluorescence, higher = more signal;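 also: labelled calmodulin applied in Tris saline Tween buffer holding calcium plus EGTA and DTT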
[15] = molecular target: Calmodulin-1 (Homo sapiens) (UniProt P0DP23); assay: small molecules binding Ca-loaded calmodulin-1 – biochemical, small-molecule microarray, Cy5-labelled CALM1, plus calcium, artefact control for SMM control-protein annotation, profiling panel (AID 1112); conditions: Cy5-CALM1 binding fluorescence, higher = more signal;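 also: score merges spot fluorescence with signal to noise from triplicate slides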
[16] = probe aWnt5a binding to arrayed compounds – biochemical, biotinylated probe, 635/667 nm fluorescence, primary screen (AID 1113); conditions: small-molecule microarray, higher = more signal;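 also: score merges 667 nm fluorescence intensity with signal-to-noise per printed feature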
[17] = probe aShh binding to arrayed compounds – biochemical, biotinylated probe, 635/667 nm fluorescence, primary screen (AID 1114); conditions: small-molecule microarray, higher = more signal;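 also: probe is biotin-labelled aShh protein from a stem cell growth factor screen; measures binding of labelled protein to compounds printed on the slide; score merges feature fluorescence at 667 nm with signal-to-noise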
[18] = probe aNog binding to arrayed compounds – biochemical, biotinylated probe, 635/667 nm fluorescence, primary screen (AID 1115); conditions: small-molecule microarray, higher = more signal;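 also: probe is biotinylated aNog protein used at 0.15 µg/mL for 1 h at 4 C; z-score combines 667 nm fluorescence of each spot with its signal to noise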
[19] = molecular target: Torsin-1A-interacting protein 1 (Homo sapiens) (UniProt Q5JTV8); assay: compound microarray binding of lysate hLAP1 – cell lysate, small-molecule microarray, COS7 lysate, 635/667 nm fluorescence, primary screen (AID 1116); conditions: 635 nm fluorescence, higher = more signal
Sequence of Torsin-1A-interacting protein 1 (Homo sapiens) (Q5JTV8 whole entry, looked up): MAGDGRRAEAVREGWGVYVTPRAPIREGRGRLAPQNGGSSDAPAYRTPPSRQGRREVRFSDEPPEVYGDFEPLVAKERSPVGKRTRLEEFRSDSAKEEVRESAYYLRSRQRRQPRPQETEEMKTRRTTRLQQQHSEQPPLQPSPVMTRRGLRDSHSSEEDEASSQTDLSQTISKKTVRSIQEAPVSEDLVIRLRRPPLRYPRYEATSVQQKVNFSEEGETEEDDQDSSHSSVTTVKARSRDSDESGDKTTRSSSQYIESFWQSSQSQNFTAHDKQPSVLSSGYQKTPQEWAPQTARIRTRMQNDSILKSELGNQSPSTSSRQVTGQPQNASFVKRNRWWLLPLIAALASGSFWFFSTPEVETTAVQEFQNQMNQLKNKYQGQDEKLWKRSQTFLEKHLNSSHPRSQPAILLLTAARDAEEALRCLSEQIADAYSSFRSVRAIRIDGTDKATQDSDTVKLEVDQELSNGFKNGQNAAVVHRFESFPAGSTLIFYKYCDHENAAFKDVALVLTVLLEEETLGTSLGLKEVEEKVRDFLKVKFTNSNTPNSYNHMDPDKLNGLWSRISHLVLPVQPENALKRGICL

[20] = molecular target: Alpha-bungarotoxin (Bungarus multicinctus) (UniProt P60615); assay: compounds binding labelled alpha-BTX control protein – biochemical, small-molecule microarray, Alexa647 label, 635/667 nm fluorescence, artefact control for SMM control protein annotation, profiling panel (AID 1117); conditions: alpha-BTX-A647 binding fluorescence, higher = more signal
Sequence of Alpha-bungarotoxin (Bungarus multicinctus) (P60615 whole entry, looked up): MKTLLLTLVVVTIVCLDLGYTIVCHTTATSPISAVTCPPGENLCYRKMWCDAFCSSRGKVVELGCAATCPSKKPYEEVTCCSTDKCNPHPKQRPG

| Compound | composite z-score [1] | composite z-score [2] | composite z-score [3] | z-score [4] | composite z-score [5] | composite z-score [6] | composite z-score [7] | composite z-score [8] | composite z-score [9] | composite z-score [10] | composite z-score [11] | z-score [12] | composite z-score [13] | composite z-score [14] | composite z-score [15] | composite z-score [16] | composite z-score [17] | composite z-score [18] | composite z-score [19] | composite z-score [20] |
| --- | --- | --- | --- | --- | --- | --- | --- | --- | --- | --- | --- | --- | --- | --- | --- | --- | --- | --- | --- | --- |
| C=CC[C@@H]1C=C[C@H](ON=C[C@@H](OC)[C@H](C)C=CCC(=O)OC)[C@@H](CO)O1 | -0.433 | -0.0759 | -0.615 | 0.653 (inactive) | 0.423 | 0.306 | -0.0453 | 0.343 | 0.17 | 0.496 | 0.241 | -0.581 | 0.283 | -0.67 | -1.65 | -0.0222 | -0.0035 | -0.526 | 0.848 | -0.741 |
| CCOC(=O)[C@H](CC(C)C)NC(=O)CCC1CC(OC(=O)NCCc2ccc(F)cc2)CC2(CCCC(COC(=O)NCc3ccccc3)O2)O1 (stereo not given in full) | 0.859 | -0.273 | -0.29 | -1.19 (inactive) | 1.39 | 0.808 | 0.907 | 1.01 | 0.89 | -0.198 | 1.37 | -1.76 | 1.16 | 0.0292 | -0.008 | -0.113 | -0.214 | -0.183 | 0.575 | 0.287 |
| C[C@@H](c1ccccc1)N1C(=O)[C@H]2[C@H]3[C@H](O)C=CC(=O)[C@@H]3CC[C@H]2C1=O | -0.0301 | -0.293 | -0.674 | 0.432 (inactive) | 0.373 | 0.606 | 0.54 | 0.699 | 0.557 | 0.25 | -0.116 | -1.73 | 0.657 | 0.0321 | -0.442 | -0.192 | -0.34 | -0.374 | 0.203 | 0.0013 |
| CCOC(=O)CCN1C(=O)[C@H]2[C@H]3[C@H](O)[C@H](O)CC(=NOC[C@@H](O)COCc4ccco4)[C@@H]3CC[C@H]2C1=O | 0.0645 | 0.587 | 0.437 | 0.395 (inactive) | -0.133 | -0.412 | -0.0138 | -0.295 | -0.144 | 0.383 | 0.201 | 0.395 | -0.157 | 0.2 | 0.369 | -0.0462 | -0.223 | -0.0381 | 0.657 | 0.557 |
| CC(=O)C[C@H](O)[C@@H](NC(=O)OC(C)(C)C)C(C)C | -0.276 | -0.186 | -0.306 | -0.797 (inactive) | -0.456 | -1.45 | -0.397 | -0.441 | -0.31 | 0.123 | -2.43 | 0.479 | -0.319 | -0.292 | -0.327 | -0.203 | 0.0121 | -0.0926 | -0.547 | 0.0557 |
| C=C(COC)/C(=C/C[C@H](OC(=O)c1ccncc1)c1ccc(CO)o1)c1cc(C(=O)OC)ccc1OC | 1.69 | -0.0393 | -0.0885 | -0.647 (inactive) | 1.37 | 0.637 | 0.0603 | 1.15 | 0.82 | 1.34 | 0.822 | -0.718 | 0.208 | 0.0845 | -0.409 | -0.0107 | -0.0553 | -0.0446 | 0.0683 | 0.318 |
| O=C1C[C@@H](O)[C@@H](O)[C@@H]2[C@@H]3C(=O)N(Cc4ccc5c(c4)OCO5)C(=O)[C@@H]3CC[C@@H]12 | 0.27 | -0.159 | -0.562 | 0.706 (inactive) | 0.715 | 0.45 | 0.428 | 0.675 | 0.78 | 0.365 | -0.0301 | -0.644 | 0.796 | -0.504 | -0.56 | -0.0405 | 0.0278 | -0.239 | 0.441 | 0.0541 |
